Assay results reported in PubChem BioAssay.
“And” between values parts separate entries of the source, which are not always exact repeats. Identical values can stand only once. The source made the active and inactive calls.

What was measured:
Albumin (Bos taurus) = Albumin (Bos taurus) (UniProt P02769); assay: compounds binding labelled BSA control protein – biochemical, small-molecule microarray, Alexa647 label, 635/667 nm fluorescence, artefact control for SMM control protein annotation, profiling panel (AID 1118); details: BSA-A647 binding, fluorescence 635 nm, higher = more signal;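 further: score merges 667 nm emission intensity and signal-to-noise per printed compound spot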
[1] = probe aXIP binding to arrayed compounds – biochemical, NeuroSMM set, 635/667 nm fluorescence, primary screen (AID 1119); details: small-molecule microarray, higher = more signal, called active from +8 up or from −8 down;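 further: probe is the protein aXip251-270 applied at 1 µg/mL to compound-printed slides; binding of probe to printed compounds measured as 667 nm fluorescence plus signal to noise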
[2] = probe aNOTCH3 binding on compound microarray – biochemical, small-molecule microarray, 635/667 nm fluorescence, primary screen (AID 1120); details: higher = more signal;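 further: probe is a biotin-tagged antibody raised against NOTCH3 rather than NOTCH3 protein; score merges spot fluorescence near 667 nm with spot signal to noise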
[3] = probe aNOTCH2 binding on compound microarray – biochemical, small-molecule microarray, 635/667 nm fluorescence, primary screen (AID 1121); details: higher = more signal;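 further: score merges feature fluorescence read at 667 nm with its signal to noise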
[4] = biological target: Carbonic anhydrase 2 (Homo sapiens) (UniProt P00918); assay: compounds binding carbonic anhydrase 2 – biochemical, small-molecule microarray, Alexa647-labelled CAII, profiling panel (AID 1122); details: CAII-A647 binding fluorescence, higher = more signal
[5] = COS7 lysate on small-molecule microarray, probe aHis, 635 nm (AID 1123); details: COS7 cell lysate, fluorescence, higher = more signal;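 further: z-score combines 667nm fluorescence intensity with signal-to-noise per printed compound spot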
[6] = probe aLAP1 signal on lysate-treated microarray – cell lysate, small-molecule microarray, COS7 lysate, primary screen (AID 1124); details: probe aLAP1, fluorescence, higher = more signal;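 further: lysate comes from COS7 cells expressing LAP1 and is applied at 0.3 µg/mL; score merges spot fluorescence near 667 nm with signal-to-noise over triplicate slides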
Sam68 (KHDRBS1) = assay: compounds binding KHDRBS1 protein – biochemical, small-molecule microarray, 635 nm fluorescence, primary screen (AID 1125); details: higher = more signal;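 further: score merges 667 nm channel intensity with signal to noise over triplicate slides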
[7] = test system: Chordin-like protein 2 (CHRDL2); assay: compounds binding chordin-like 2 – biochemical, small-molecule microarray, 635 nm fluorescence, primary screen (AID 1126); details: fluorescence 635 nm, higher = more signal;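 further: printed compound slides probed with Chrdl2 protein at 4 µg/mL for 1 h at 4 C; score merges 667 nm emission intensity with signal to noise over three replicate slides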
[8] = biological target: Concanavalin-A (Canavalia ensiformis) (UniProt P02866); assay: compounds binding concanavalin A lectin – biochemical, small-molecule microarray, Alexa647 label, 635 nm, artefact control for SMM control protein annotation, primary screen (AID 1127); details: ConA-A647 binding fluorescence, higher = more signal;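 further: z combines 667 nm emission intensity with signal-to-noise across three replicate slides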
Concanavalin-A (Canavalia ensiformis), sequence (P02866 whole entry, looked up): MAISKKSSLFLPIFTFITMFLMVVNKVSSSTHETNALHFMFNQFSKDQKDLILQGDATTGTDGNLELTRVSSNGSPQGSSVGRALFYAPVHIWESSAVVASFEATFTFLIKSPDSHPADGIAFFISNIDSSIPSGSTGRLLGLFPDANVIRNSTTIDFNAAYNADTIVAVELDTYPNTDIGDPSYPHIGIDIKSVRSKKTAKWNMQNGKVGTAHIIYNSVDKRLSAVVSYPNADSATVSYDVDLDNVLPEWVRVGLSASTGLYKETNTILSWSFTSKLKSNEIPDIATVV

Albumin (Bos taurus), sequence (P02769 whole entry, looked up): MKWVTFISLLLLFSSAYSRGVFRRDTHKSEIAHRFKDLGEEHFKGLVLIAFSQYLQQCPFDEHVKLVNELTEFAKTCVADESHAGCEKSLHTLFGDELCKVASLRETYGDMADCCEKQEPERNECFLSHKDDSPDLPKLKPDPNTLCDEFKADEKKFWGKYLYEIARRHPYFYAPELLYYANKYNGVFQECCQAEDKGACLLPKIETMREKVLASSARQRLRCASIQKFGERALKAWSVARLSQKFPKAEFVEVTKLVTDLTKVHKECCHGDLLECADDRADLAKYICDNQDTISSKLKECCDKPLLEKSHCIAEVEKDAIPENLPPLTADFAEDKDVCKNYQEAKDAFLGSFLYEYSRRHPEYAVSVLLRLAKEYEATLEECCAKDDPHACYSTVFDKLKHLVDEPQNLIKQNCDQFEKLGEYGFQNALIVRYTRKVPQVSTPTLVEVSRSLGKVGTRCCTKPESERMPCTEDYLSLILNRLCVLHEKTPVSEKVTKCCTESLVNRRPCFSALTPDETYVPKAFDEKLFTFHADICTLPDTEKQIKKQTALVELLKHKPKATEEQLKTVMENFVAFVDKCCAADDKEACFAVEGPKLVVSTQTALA

SMILES	composite z-score (Albumin (Bos taurus))	composite Z-score [1]	composite z-score [2]	composite z-score [3]	composite z-score [4]	composite z-score [5]	composite z-score [6]	composite z-score (Sam68 (KHDRBS1))	composite z-score [7]	composite z-score [8]
CCOC(=O)NN=C1C[C@@H](O)[C@@H](O)[C@@H]2[C@@H]3C(=O)N(Cc4ccccc4)C(=O)[C@@H]3CC[C@@H]12	-0.0904	0.182 (inactive)	-0.166	-0.135	-0.0916	-0.381	0.0195	0.254	0.772	0.42
C=CCN(CCCC)C(=O)C1N(C(C)(C)CO)C(=O)C2C(C(=O)O)C3C=CC21O3 (stereo not given)	-0.0353 and -0.347	-0.726 (inactive) and -1.17 (inactive)	-0.589 and -0.497	-0.161 and 0.544	0.909 and 0.619	0.12 and -0.103	-0.2 and -0.226	-1.62 and -1.72	-3.25 and -1.75	-1.25 and -2.32
Cc1cc2c(nc1C)CCCN2CC(O)CN1CCCc2nc(-c3ccc(Br)cc3)ccc21 (stereo not given)	-0.473 and 0.163	2.2 (inactive) and 4.49 (inactive)	0.569 and 0.969	0.174 and 0.519	0.492 and 0.401	0.531 and 1.25	0.741 and 0.489	1.29	0.955 and 1.08	0.975 and 1.03
C=CCN(C(=O)C(c1cccs1)N(CCOCCO)C(=O)/C=C\C(=O)O)C(C)(C)C (stereo not given)	-0.503 and -0.823	-0.48 (inactive) and -0.0662 (inactive)	-0.387 and -0.349	-0.148 and -0.126	0.847 and 0.9	-0.851 and 0.606	-0.957 and 0.0378	-1.33 and -0.246	-2.31 and -1.58	-1.4 and -1.67
C=CCN(CCCCC)C(=O)C(c1cccs1)N(CCOCCO)C(=O)/C=C\C(=O)O (stereo not given)	-0.148 and -0.301	-0.116 (inactive) and 0.239 (inactive)	-0.554 and -0.488	-0.177 and -0.143	0.86 and 0.368	-1.01 and -0.267	-0.0541 and 0.235	-0.856 and -0.0967	-1.91 and -1.04	-0.611 and -0.988
CCN1C(=O)[C@H]2[C@H]3[C@H](O)[C@H](O)CC(=NOC[C@@H](O)COCc4ccco4)[C@@H]3CC[C@H]2C1=O	-0.423 and 0.677	-1.03 (inactive) and -0.471 (inactive)	-0.161 and -0.0026	-0.17 and -0.234	-0.473 and 0.753	-0.945 and 0.351	-0.0847 and -0.0256	-0.368 and 0.0907	1.54 and 0.0802	-0.716 and 0.422
CC(C)=CCCC(C)=CCON=C1C[C@@H](O)[C@@H](O)[C@@H]2[C@@H]3C(=O)N([C@@H](C)c4ccccc4)C(=O)[C@@H]3CC[C@H]12	0.799	-0.501 (inactive)	-0.0048	0.296	0.206	1.37	0.308	1.12	1.03	0.0996
C=CCN(CCCC)C(=O)C(c1cccs1)N(C(=O)/C=C\C(=O)O)c1ccc(CCO)cc1 (stereo not given)	-1.02 and -2.4	0.127 (inactive) and -0.0505 (inactive)	-0.437 and -0.449	-0.171 and -0.202	0.864 and 0.861	0.0769 and -0.501	0.132 and -0.426	-0.798 and -1.53	-1.26 and -4.41	-1.83 and -1.63
CO[C@@H]1COC(=O)CC=C[C@H](C)COC(=O)[C@H](C)NC(=O)CC=C[C@H]1C	-1.02	0.332 (inactive)	-0.1	-0.164	-0.427	-0.448	-0.235	0.548	1.06	0.161
O=C1[C@H]2[C@H]3[C@H](O)[C@H](O)CC(=NOCc4ccccc4)[C@H]3CC[C@H]2C(=O)N1Cc1ccccc1	0.273	-0.283 (inactive)	-0.136	-0.0729	0.0146	0.233	-0.123	-0.873	0.374	-0.229
COC(=O)C1=C(C)N(Cc2ccccc2)C2=C(C(=O)c3ccccc3)[C@H](c3ccccc3)[C@@](O)(C(=O)OC)C(=O)N2[C@@H]1c1ccccc1	0.388 and 0.0897	-0.174 (inactive) and -0.441 (inactive)	0.177 and -0.0265	0.0929 and -0.171	0.0303 and -0.0063	-0.224 and 0.306	0.0568 and 0.016	0.928 and 0.821	0.275 and 0.455	0.914 and 0.37
C[N+](C)(C)CCCCNC(=O)[C@H]1C[C@H]2C(=O)N[C@@H](CCCC[N+](C)(C)C)C(=O)N2[C@H]1c1ccc(O)cc1	-0.839 and -1.32	0.472 (inactive) and 2.29 (inactive)	-0.0947 and 0.0311	-0.14 and -0.108	0.257 and 0.0659	0.385 and 0.233	-0.126 and -0.102	1.32 and 0.681	1.5 and 1.48	1.16 and -0.33
CO[C@@H]1COC(=O)[C@H](Cc2ccccc2)NC(=O)CC=C[C@@H](C)[C@H](OC)COC(=O)[C@@H](C)NC(=O)CC=C[C@H]1C	-1.24 and 0.871	-0.17 (inactive) and -0.452 (inactive)	0.0522 and -0.023	-0.173 and -0.214	-0.0035 and 0.27	-0.0816 and -0.0434	-0.502 and 0.07	1.09 and 0.672	1.03 and 1.43	-0.85 and -0.233
O=C(NN=C1C[C@@H](O)[C@@H](O)[C@@H]2[C@@H]3C(=O)N(Cc4ccc5c(c4)OCO5)C(=O)[C@@H]3CC[C@H]12)OCc1ccccc1	-0.401	-0.0252 (inactive)	0.157	-0.11	-0.612	-0.648	-0.21	0.0918	-0.556	-0.232
C[N+](C)(C)CCCCCCNC(=O)[C@H]1C[C@H]2C(=O)N[C@@H](CCCC[N+](C)(C)C)C(=O)N2[C@H]1c1ccc(O)cc1	-1.56 and 0.119	-0.232 (inactive) and 0.577 (inactive)	-0.0359 and -0.0947	-0.136 and -0.0651	0.142 and 0.718	0.186 and 0.951	-0.149 and -0.179	0.0061 and 0.117	0.823 and 0.178	-0.341 and -0.163
